Measured values taken from PubChem BioAssay AID651661 (Broad Institute, 2012).
Hit rate of the full screen: of about 350,000 compounds, about 2,300 (0.66%) were called active. The list comes from a sample in which actives are over-represented; it also holds similar structures and randomly drawn compounds. Values without a mark were called inactive.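 Rule for the calls: active = mean inhibition of at least 50% after viability correction, with every replicate also passing that limit; inconclusive = mean reaches 50% but only one of two replicates passes; inactive = the rest.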

experiment: blockers of EWS/Fli transcriptional output – A673 cells, NR0B1 luciferase, luminescence, MLPCN library, primary screen (AID 651661); conditions: A673 NR0B1-luciferase reporter, viability-normalised; at 12.6 µM; active compounds read high;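 note: firefly luciferase signal divided by Alamar Blue viability fluorescence both relative to DMSO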

| SMILES | inhibition |
| --- | --- |
| COc1ccc(-c2nc3ccc(Br)cn3c2Cc2ccc(C)cc2)cc1OC | -33.3% |
| CCCC#Cc1ccc([C@H]2[C@H](CO)N3C(=O)CN(C(=O)c4ccc(F)cc4)C[C@@H]23)cc1 | -7.03% |
| COc1cccc(NC(=O)C[C@H]2CC[C@@H]3[C@H](COc4ccc(NC(C)=O)cc4C(=O)N3C)O2)c1 | -0.492% |
| COc1cccc(C#Cc2ccc([C@H]3[C@@H](CO)N(C(=O)c4ccccn4)[C@H]3C#N)cc2)c1 | 30.6% |
| CC(C)(C)OC(=O)N(Cc1ccccc1)Cc1ccc(OCc2cccc(NC(=O)c3ccccc3)c2)cc1 | 11.8% |
| C[C@H]1CN([C@@H](C)CO)S(=O)(=O)c2ccc(-c3cccc(C#N)c3)cc2O[C@H]1CN(C)C(=O)c1ccccc1 | 4.97% |
| CN(C)CC(=O)N1[C@@H](C#N)[C@@H](c2ccccc2-c2ccccc2F)[C@@H]1CO | -0.399% |
| CCOC(=O)c1cccc(NC(=O)CCOc2ccccc2)c1 | -49.3% |
| COc1ccc(CNS(=O)(=O)c2cc(Br)ccc2Br)cc1 | -12% |
| O=C(Nc1ccc(Cl)cc1)C1Cc2c(-c3ccc4c(c3)OCO4)ccnc2O1 (configuration not stated) | 8.69% |
| CCCC(=O)Nc1ccc2c(c1)C(=O)N(C)[C@H]1CC[C@@H](CC(=O)NCC(F)(F)F)O[C@@H]1CO2 | 3% |
| CCC(=O)N1CC2(CN(Cc3ccc(Cl)cc3)C2)c2c([nH]c3cc(OC)ccc23)[C@@H]1CO | -10.6% |
| NC(N)=Nc1nc(-c2ccccc2)c2cc(Cl)ccc2n1 | 63.6% (active) |
| COc1cc2[nH]c(=S)n(Cc3ccc(F)cc3)c(=O)c2cc1OC | 11.2% |
| COc1cccc(-c2cnc3c(NC(C)=O)cc(-c4cc(F)ccc4OC)cn23)c1 | 41.5% |
| C[C@@H]1CN([C@@H](C)CO)C(=O)Cc2cc(NC(=O)C3CCCCC3)ccc2O[C@@H]1CN(C)Cc1ccc(C(=O)Nc2ccccc2N)cc1 | 12.7% |
| COc1ccc(NC(=O)CCCC(=O)c2ccccc2)cc1 | 10.3% |
| C[C@H](CO)N1C[C@H](C)[C@H](CN(C)C(=O)Nc2ccc3c(c2)OCO3)Oc2cc(C#Cc3ccncc3)ccc2S1(=O)=O | 22.2% |
| CO[C@H]1CN(C)C(=O)c2cc(NC(=O)C3CC3)ccc2OC[C@@H](C)N(CCc2ccccc2)C[C@H]1C | -1.43% |
| COc1ccc(S(=O)(=O)N(C)C[C@H]2Oc3c(NS(=O)(=O)c4cccs4)cccc3C(=O)N([C@H](C)CO)C[C@@H]2C)cc1 | 0.582% |
| CCCNC(=O)N1CCC2(CC1)CN(C(=O)c1cccnc1)[C@@H](CO)c1[nH]c3cc(OC)ccc3c12 | -3.43% |
| CN(C)CCN1CCN(c2cc(-c3cccc(Cl)c3)nc3ccnn23)CC1 | 1.41% |
| C[C@@H]1CN([C@@H](C)CO)S(=O)(=O)c2ccc(-c3ccc(C(=O)N(C)C)cc3)cc2O[C@@H]1CN(C)C(=O)Cc1ccccn1 | -2.65% |
| CO[C@H](C(=O)N(C)C[C@@H]1OCc2ccccc2-c2c(n(C)c3ccccc23)C(=O)N([C@@H](C)CO)C[C@H]1C)c1ccccc1 | 8.3% |

| SMILES | inhibition |
| --- | --- |
| COc1ccc2c3c([nH]c2c1)[C@H](CO)N(S(=O)(=O)c1cn(C)cn1)CC31CCN(CC2CC2)CC1 | -3.8% |
| C[C@H](CO)N1C[C@H](C)[C@H](CN(C)Cc2ccc(C(F)(F)F)cc2)Oc2ccc(NC(=O)CCCCCC(=O)Nc3ccccc3N)cc2CC1=O | 52.3% (active) |
| O=C(NCc1ccncn1)[C@@H]1[C@@H](CO)[C@@H]2Cn3c(ccc(-c4ccc(F)cc4)c3=O)[C@@H]2N1CC1CC1 | 5.67% |
| COc1ccc(NC(=O)N[C@@H]2C=C[C@H](CC(=O)NC3CCC3)O[C@@H]2CO)cc1 | 3.89% |
| O=C(Nc1ccc(N2CCCCC2)cc1)c1cc(S(=O)(=O)N2CCOCC2)ccc1F | 0.758% |
| Cc1ccc(C)c(S(=O)(=O)N2CCN(c3ncnc4sccc34)CC2)c1 | 51.5% (active) |
| C[C@@H]1CN([C@@H](C)CO)C(=O)Cc2cc(NC(=O)CCCCCC(=O)Nc3ccccc3N)ccc2O[C@@H]1CN(C)C(=O)NC1CCCCC1 | 2.61% |
| CC(=O)N(C)C[C@H]1Oc2ncc(C#Cc3ccccn3)cc2C(=O)N([C@H](C)CO)C[C@@H]1C | 1.56% |
| O=C(c1ccc(F)cc1)N1CC(=O)N2[C@H](C1)[C@@H](c1ccc(C#CC3CC3)cc1)[C@@H]2CO | -6.65% |
| COc1ccc(-c2nc(-c3ccccc3)no2)c(OC)c1 | 77.6% (active) |
| COc1ccc2c3c(n(C)c2c1)[C@H](CO)N(S(=O)(=O)c1ccc(C)cc1)CC31CN(C(=O)c2ccccn2)C1 | -3.69% |
| O=C(NC1CCCC1)N1CC(=O)N2[C@H](C1)[C@H](c1ccc(/C=C/c3ccccc3)cc1)[C@@H]2CO | 3.76% |
| CCS(=O)(=O)N1CC2(CN(C(=O)c3ccc(F)cc3)[C@H](CO)c3c2c2ccc(OC)cc2n3C)C1 | -3.98% |
| O=C(Cc1ccccn1)N1CC(=O)N2[C@H](CO)[C@H](c3ccc(C#CCC4CCCC4)cc3)[C@@H]2C1 | -3.29% |
| COc1ccc(CN(C)C[C@@H]2OCCCC[C@@H](C)Oc3ccc(NC(=O)Nc4ccc(C(F)(F)F)cc4)cc3C(=O)N([C@H](C)CO)C[C@H]2C)cc1 | 53.9% (active) |
| C[C@H]1CN([C@@H](C)CO)C(=O)c2c(c3ccccc3n2C)-c2ccccc2CO[C@H]1CN(C)C(=O)Nc1ccc(F)cc1 | -3.34% |
| C[C@@H]1CN([C@@H](C)CO)S(=O)(=O)c2ccc(C#Cc3ccccc3)cc2O[C@@H]1CN(C)C(=O)Nc1ccccc1 | 11% |
| COc1ccc2c3c(n(C)c2c1)[C@H](CO)N(Cc1ccc(F)cc1)CC31CN(CC2CCOCC2)C1 | -3.68% |
| C[C@@H](NC(=O)C[C@H]1CC[C@H]2[C@H](COc3ccc(NS(=O)(=O)c4ccc(Cl)cc4)cc3C(=O)N2C)O1)c1ccccc1 | 13.8% |
| Cc1ccc(S(=O)(=O)Nc2ccc3c(c2)C(=O)N([C@@H](C)CO)C[C@@H](C)[C@@H](CN(C)Cc2ccc(C(=O)Nc4ccccc4N)cc2)O3)cc1 | 51.7% (active) |
| CCCc1cc(=O)[nH]c(SCC(=O)N2C(C)CCCC2C)n1 (configuration not stated) | -0.113% |
| O=C(NCC[C@H]1CC[C@@H](NS(=O)(=O)c2cccc(Cl)c2)[C@@H](CO)O1)c1cnccn1 | -2.88% |
| CCOC(=O)c1c(C)[nH]c2c1-c1ccccc1C(=O)C2=O | 75.3% (active) |
